# According to PubChem BioAssay AID1159580 (chemical genetic matrix, 2015):
# About 2,000 (36%) of roughly 5,500 compounds were called active. About 18% were inconclusive and are not listed. The list shows a part of the results. A number with no mark means an inactive call. Rule as the data show it: active = normalized growth mostly below about 0.91 (no sharp cut-off); inconclusive = no clear call, values can overlap the other calls; inactive = mostly above about 0.92.
# Test: chemical genetic growth profiling, strain panel (AID 1159580);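 also: tested at 20 µM; growth read once vehicle control cultures reached saturation at 30 °C; 1 = growth at the plate median or of vehicle wells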
# Settings: S. cerevisiae deletion strains, growth OD
smiles,measurement,setting,value
CCCn1c(=O)c2c(ncn2C)n(CCC)c1=O,normalized growth,"locus YAL013W, strain DEP1, stronger effect = lower value",0.983
same,normalized growth,"locus YAL040C, strain CLN3, stronger effect = lower value",1.13 [resistant] (active)
same,normalized growth,"locus YCL061C, strain MRC1 (second series), stronger effect = lower value",1
same,normalized growth,"locus YDR150W, strain NUM1, stronger effect = lower value",1.02
same,normalized growth,"locus YDR363W, strain ESC2, stronger effect = lower value",0.964
same,normalized growth,"locus YER002W, strain NOP16, stronger effect = lower value",0.999
same,normalized growth,"locus YGR078C, strain PAC10, stronger effect = lower value",0.986
same,normalized growth,"locus YNL128W, strain TEP1, stronger effect = lower value",0.992
same,normalized growth,"locus YNL175C, strain NOP13, stronger effect = lower value",1
same,normalized growth,"locus YNL197C, strain WHI3, stronger effect = lower value",1
same,normalized growth,"locus YNL224C, strain SQS1, stronger effect = lower value",0.988
same,normalized growth,"locus YNL322C, strain KRE1, stronger effect = lower value",0.994
same,normalized growth,"locus YOR083W, strain WHI5 (second series), stronger effect = lower value",0.981
same,normalized growth,"locus YPL241C, strain CIN2, stronger effect = lower value",1.01
